Drawing on PubChem BioAssay (NCI), this text covers growth inhibition for 17 compounds.

The panel holds about 79,000 compounds, 15% with a hit somewhere; the sample as a whole holds those more often. A number with no mark means an inactive call. Activity calls are given as the source filed them. Cut-off read from the data, not from the text of the source: active = growth inhibition above about 70%; inactive = the rest.

A short description of this experiment: NCI Yeast Anticancer Drug Screen. Data for the rad52 strain (AID 147).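 Note: 0% = growth of vehicle-treated control cultures.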 The note with it: S. cerevisiae rad52 mutant growth inhibition; at 33.0 µM; hits give high values. The method, boiled down: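 Growth of repair-deficient yeast cells was compared between compound-treated and vehicle-treated cultures to give percent inhibition.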
On to `CS(=O)(=O)SCc1ccc([N+](=O)[O-])cc1`, for which the growth inhibition was 99% (active).
In the case of `Cc1csc(=S)n1OC(=O)NC1CCCCC1`, the growth inhibition is 99% (active).
On to `CCOc1ccc(NC(=O)C2=C(C)NC(C)=C(C(=O)Nc3ccc(OCC)cc3)C2c2cccc([N+](=O)[O-])c2)cc1`, for which the growth inhibition was 49%.
As to `CC(C)(C)N=C(NO)c1ccccc1`, the growth inhibition is 25%.
Turning to `CCCCC/C(=C(\C#N)C(=O)OCC)c1ccccc1`, the growth inhibition is 7%.
Consider `O=C(NCCCl)Sc1ccc(Cl)cc1`, for which the growth inhibition was 55%.
`O=C1Nc2ccc(Br)cc2C1=Nc1ccc2c(c1)OCO2`: the growth inhibition is 10%.
As for `CCC(C)OC(=O)Nc1ccc(C)c(NC(=O)OC(C)CC)c1` (configuration not stated), the growth inhibition is 9%.
For the compound `O=C(O)c1cc2ccc(Cl)cc2c(O)c1C1=CCCCC1`, the growth inhibition is 46%.
As to `CN(C)Cc1cc(N=Nc2ccc(Cl)cc2)ccc1OC(=O)c1ccccc1`, the growth inhibition was 7%.
Under `CN1CCN(C(=O)/C=C/C(=O)c2ccccc2)CC1` stands 63%.
Under `CCCC/C=C/C(C)(C(=O)OCC)C(=O)OCC` stands 4%; under `Cc1nc(-c2cc3cc([N+](=O)[O-])ccc3oc2=O)cs1`, 65%; under `Cc1nc2ccccc2nc1NNc1ccccc1`, 4%.
Under `CN(C)[C@@H]1C(=O)C(C(N)=O)=C(O)[C@@]2(O)C(=O)C3=C(O)c4c(O)cccc4C[C@H]3C[C@@H]12` stands 97% (active); under `COc1ccc(NC(=O)CC2SC(=Nc3ccccc3C)NC2=O)c([N+](=O)[O-])c1` (configuration not stated), 13%.
`COc1cc(O)c2c(c1O)C(=O)c1cc(C)ncc1C2=O`: the growth inhibition is 51%.
